Measurements from PubChem BioAssay (NCI).
This is part of a sample that, as a whole, favours compounds with a hit. Of some 79,000 tested, about 15% had one in any assay. The source made the active and inactive calls. Cut-off read from the data, not from the text of the source: active = growth inhibition above about 70%; inactive = the rest.

Columns and labels:
[1] = NCI Yeast Anticancer Drug Screen. Data for the rad52 strain (AID 147);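 note: 0% = growth of vehicle-treated control cultures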; conditions: S. cerevisiae rad52 mutant growth inhibition, hits give high values
Outline: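 DNA repair-defective yeast; compound exposure; growth scored against vehicle controls.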

[2] = NCI Yeast Anticancer Drug Screen. Data for the wt1 strain (AID 149);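 note: 0% = growth of vehicle-treated wt1 cultures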; conditions: S. cerevisiae wt1 strain (SPY 50644) growth inhibition, hits give high values
Outline: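 Yeast wt1 strain exposed to compounds; growth inhibition measured relative to vehicle-treated controls.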

[3] = NCI Yeast Anticancer Drug Screen. Data for the rad50EPP+ strain (AID 151);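 note: 0% = growth of vehicle-treated control cultures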; conditions: S. cerevisiae rad50 mutant strain, hits give high values
Outline: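 rad50EPP+ yeast treated with test compounds. Readout: growth vs vehicle control.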

[4] = NCI Yeast Anticancer Drug Screen. Data for the rad50 strain (AID 155);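 note: 0% = growth of vehicle-only cultures of the same strain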; conditions: S. cerevisiae rad50 strain growth inhibition, hits give high values
Outline: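 Yeast carrying a defined DNA repair defect were exposed to test compounds, and growth was compared with vehicle-treated controls to give percent inhibition.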

[5] = NCI Yeast Anticancer Drug Screen. Data for the mec2-1 strain (AID 157); conditions: S. cerevisiae mec2-1 strain, hits give high values
Outline: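 Growth inhibition is read against vehicle-treated controls after compound exposure of the mec2-1 yeast strain, which is defective in DNA damage repair or cell cycle control.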

[6] = NCI Yeast Anticancer Drug Screen. Data for the rad14 strain (AID 159);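 note: 0% = growth of vehicle-treated control cultures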; conditions: S. cerevisiae rad14 strain growth inhibition, hits give high values
Outline: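 Yeast cells carrying a defined DNA-repair defect were exposed to compounds, and growth inhibition was calculated relative to vehicle-treated control cultures.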

[7] = NCI Yeast Anticancer Drug Screen. Data for the sgs1 mgt1 strain (AID 161);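 note: 0% = growth of cultures given vehicle only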; conditions: S. cerevisiae sgs1 mgt1 strain, hits give high values
Outline: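 Percent growth inhibition was derived by comparing compound-exposed mutant yeast with vehicle-exposed cultures. The strain carries alterations in DNA damage repair.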

[8] = NCI Yeast Anticancer Drug Screen. Data for the CLN2oe strain (AID 163);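 note: 0% = growth of vehicle-only control cultures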; conditions: S. cerevisiae CLN2oe strain, hits give high values
Outline: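 Compound-treated yeast; growth vs vehicle ctrl = % inhibition. Genetically altered strain (cell-cycle control).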

[9] = NCI Yeast Anticancer Drug Screen. Data for the cln2 rad14 strain (AID 165);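 note: 0% = growth equal to vehicle treated cultures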; conditions: S. cerevisiae cln2 rad14 strain, hits give high values
Outline: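 Growth inhibition, relative to vehicle-treated controls, is the read-out. The test organism is a yeast strain with defined genetic alterations, cln2 rad14.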

[10] = NCI Yeast Anticancer Drug Screen. Data for the bub3 strain (AID 167); conditions: S. cerevisiae bub3 mutant strain, hits give high values
Outline: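 Compounds were applied to a genetically altered yeast strain carrying a cell-cycle control defect. Growth inhibition was scored against vehicle-treated controls.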

[11] = NCI Yeast Anticancer Drug Screen. Data for the wt2 strain (AID 169);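 note: 0% = growth of vehicle-treated yeast cultures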; conditions: S. cerevisiae wt2 strain growth inhibition, hits give high values
Outline: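 Compound exposure of yeast; growth compared with vehicle controls; inhibition reported.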

[12] = NCI Yeast Anticancer Drug Screen. Data for the mlh1 strain (AID 171);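 note: 0% = growth of vehicle-treated control cultures of the same strain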; conditions: S. cerevisiae mlh1 strain growth inhibition, hits give high values
Outline: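 Compounds are applied to a genetically altered yeast strain, and its growth is compared with that of vehicle-treated cultures to give percent inhibition.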

[13] = NCI Yeast Anticancer Drug Screen. Data for the sgs1 strain (AID 173);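 note: 0% = growth of vehicle-only control cultures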; conditions: S. cerevisiae sgs1 mutant, hits give high values
Outline: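 Compounds applied to genetically altered yeast; growth compared with vehicle-treated cultures to give % inhibition.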

[14] = NCI Yeast Anticancer Drug Screen. Data for the mlh1 rad18 strain (AID 175); conditions: S. cerevisiae mlh1 rad18 strain growth inhibition, hits give high values
Outline: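 Cells of a genetically altered yeast strain, deficient in DNA damage repair, were treated with compound. Their growth was then compared with that of vehicle-treated cultures to give inhibition.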

[15] = NCI Yeast Anticancer Drug Screen. Data for the rad18 strain (AID 177); conditions: S. cerevisiae rad18 mutant growth inhibition, hits give high values
Outline: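 Compounds are applied to a repair-deficient yeast strain, and growth is compared with that of vehicle-treated cultures to give percent inhibition.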

[16] = NCI Yeast Anticancer Drug Screen. Data for the mgt1 strain (AID 153); conditions: S. cerevisiae mgt1 mutant growth inhibition, hits give high values
Outline: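 Growth inhibition relative to vehicle controls was scored for the mgt1 yeast strain after compound exposure.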

[17] = at 5.0 µM (retest, dose inferred, filed as 0.5)
[18] = at 50.0 µM (retest, dose inferred, filed as 5.0)

Measured: growth inhibition

Cc1ccc(Nc2nc3c(=O)n(C)c(=O)n(C)c3nc2Nc2ccc(C)cc2)cc1
active: [4]; at 50.0 µM 92.5% | [5]; at 50.0 µM 95.3% | [7]; at 50.0 µM 92.8% | [9]; at 50.0 µM 79.3% | [10]; at 50.0 µM 94.5% | [14]; [18] 89% | [14]; at 50.0 µM 95.7%
inactive: [1]; at 1.2 µM -2% | [1]; at 3.7 µM 2% | [1]; at 11.0 µM 2% | [1]; at 33.0 µM 2% | [1]; at 100.0 µM 30% | [2]; at 1.2 µM 0% | [2]; at 3.7 µM -1% | [2]; at 11.0 µM 1% | [2]; at 33.0 µM -3% | [2]; at 100.0 µM 6% | [3]; at 1.2 µM 3% | [3]; at 3.7 µM -2% | [3]; at 11.0 µM -6% | [3]; at 33.0 µM -16% | [3]; at 100.0 µM 41% | [4]; at 1.2 µM -2% | [4]; at 3.7 µM 1% | [4]; [17] -13% | [4]; at 11.0 µM 2% | [4]; at 33.0 µM 0% | [4]; [18] 66% | [4]; at 100.0 µM 23% | [5]; at 1.2 µM -2% | [5]; at 3.7 µM 3% | [5]; [17] -9% | [5]; at 11.0 µM -2% | [5]; at 33.0 µM -4% | [5]; [18] 22% | [5]; at 100.0 µM 11% | [6]; at 1.2 µM 0% | [6]; at 3.7 µM -4% | [6]; at 11.0 µM -1% | [6]; at 33.0 µM -5% | [6]; at 100.0 µM 7% | [7]; [17] -2% | [7]; [18] 45% | [8]; at 1.2 µM -2% | [8]; at 3.7 µM 3% | [8]; at 11.0 µM -4% | [8]; at 33.0 µM -5% | [8]; at 100.0 µM -10% | [9]; [17] -14% | [9]; [18] 11% | [10]; at 1.2 µM -3% | [10]; at 3.7 µM -5% | [10]; [17] -9% | [10]; at 11.0 µM 0% | [10]; at 33.0 µM -1% | [10]; [18] 16% | [10]; at 100.0 µM 2% | [11]; at 1.2 µM 0% | [11]; at 3.7 µM -1% | [11]; at 11.0 µM -1% | [11]; at 33.0 µM -2% | [11]; at 100.0 µM 12% | [12]; at 1.2 µM 0% | [12]; at 3.7 µM -2% | [12]; at 11.0 µM 1% | [12]; at 33.0 µM -3% | [12]; at 100.0 µM 3% | [13]; at 1.2 µM -3% | [13]; at 3.7 µM 2% | [13]; at 11.0 µM 1% | [13]; at 33.0 µM 3% | [13]; at 100.0 µM 20% | [14]; [17] -14% | [15]; at 1.2 µM 2% | [15]; at 3.7 µM 0% | [15]; at 11.0 µM 11% | [15]; at 33.0 µM 4% | [15]; at 100.0 µM 46%

CCCCc1cc(O)ccc1O
inactive: [1]; at 1.2 µM 2% | [1]; at 3.7 µM 13% | [1]; at 11.0 µM 24% | [1]; at 33.0 µM 27% | [1]; at 100.0 µM 29% | [2]; at 1.2 µM -2% | [2]; at 3.7 µM -2% | [2]; at 11.0 µM 0% | [2]; at 33.0 µM 3% | [2]; at 100.0 µM 1% | [3]; at 1.2 µM 13% | [3]; at 3.7 µM 34% | [3]; at 11.0 µM 57% | [16]; at 1.2 µM -4% | [16]; at 3.7 µM -1% | [16]; at 11.0 µM 1% | [16]; at 33.0 µM 0% | [16]; at 100.0 µM 10% | [4]; at 1.2 µM 6% | [4]; at 3.7 µM 12% | [4]; [17] -81% | [4]; at 11.0 µM 32% | [4]; at 33.0 µM 54% | [4]; at 50.0 µM 20.7% | [4]; at 100.0 µM 62% | [5]; at 1.2 µM 4% | [5]; at 3.7 µM 2% | [5]; [17] -37% | [5]; at 11.0 µM 1% | [5]; at 33.0 µM 17% | [5]; [18] -13% | [5]; at 50.0 µM 11.2% | [5]; at 100.0 µM 28% | [7]; [17] -48% | [7]; [18] 6% | [7]; at 50.0 µM 43.7% | [8]; at 1.2 µM -3% | [8]; at 3.7 µM 1% | [8]; at 11.0 µM 3% | [8]; at 33.0 µM 11% | [8]; at 100.0 µM 21% | [9]; [17] -54% | [9]; [18] -31% | [9]; at 50.0 µM 19.5% | [10]; at 1.2 µM -9% | [10]; at 3.7 µM -1% | [10]; [17] -63% | [10]; at 11.0 µM -5% | [10]; at 33.0 µM 5% | [10]; [18] 3% | [10]; at 50.0 µM 27.6% | [10]; at 100.0 µM 19% | [11]; at 1.2 µM 0% | [11]; at 3.7 µM -1% | [11]; at 11.0 µM 1% | [11]; at 33.0 µM 3% | [11]; at 100.0 µM 6% | [12]; at 1.2 µM 6% | [12]; at 3.7 µM -1% | [12]; at 11.0 µM 4% | [12]; at 33.0 µM 9% | [12]; at 100.0 µM 4% | [13]; at 1.2 µM 0% | [13]; at 3.7 µM 6% | [13]; at 11.0 µM 10% | [13]; at 33.0 µM 24% | [13]; at 100.0 µM 42% | [14]; [17] -86% | [14]; [18] 42% | [14]; at 50.0 µM 64.3% | [15]; at 1.2 µM 3% | [15]; at 3.7 µM 7% | [15]; at 11.0 µM 15% | [15]; at 33.0 µM 26% | [15]; at 100.0 µM 31%
active: [3]; at 33.0 µM 77% | [3]; at 100.0 µM 88% | [4]; [18] 87%
